# From PubChem BioAssay
# This is a sample that favours compounds with a hit; in the whole collection about 0.43% have one here.
# aGal spleen mod = alpha-galactosidase A (human) modulation; P06280; human spleen homogenate, 4MU-alpha-Gal fluorescence, 40 min; Potency, µM (doses to about 80 µM), hits mostly inhibitors; hit rate 0.008% among 240,000
# Target sequence (P06280 32-429 limits assumed): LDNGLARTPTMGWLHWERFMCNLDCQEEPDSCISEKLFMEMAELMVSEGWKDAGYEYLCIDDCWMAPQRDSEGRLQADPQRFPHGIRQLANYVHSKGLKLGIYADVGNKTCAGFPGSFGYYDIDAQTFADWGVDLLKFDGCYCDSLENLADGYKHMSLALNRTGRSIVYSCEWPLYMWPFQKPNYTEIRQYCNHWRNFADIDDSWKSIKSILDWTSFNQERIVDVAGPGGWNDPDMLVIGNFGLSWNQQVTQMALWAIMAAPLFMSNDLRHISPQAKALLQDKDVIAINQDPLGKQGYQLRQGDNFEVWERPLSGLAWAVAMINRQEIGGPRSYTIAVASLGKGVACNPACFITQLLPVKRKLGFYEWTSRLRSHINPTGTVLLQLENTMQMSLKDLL
#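 Fluorogenic readout (Ex 365/Em 440 nm) of 4-methylumbelliferone released from 1 mM 4-MU-alpha-galactoside by spleen homogenate, 40 min at 37C, pH 5.0. Data normalized to no-enzyme and enzyme controls; Hill-equation AC50 from compound titrations.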
# GAA inh = blocks human lysosomal alpha-glucosidase; P10253; purified human GAA, 4-MU-alpha-glucoside fluorescence; Potency, µM (series often up to 76.9 µM), hits mostly inhibitors; hit rate 0.005% among 200,000; AID 1466
#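 Fluorescence at Ex 365/Em 440 nm from 4-methylumbelliferone reported enzyme activity after 20 min at room temperature. Reactions used 4 nM enzyme and 400 uM substrate at pH 5.0; curves fitted with the Hill equation.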
# aGlu spleen mod = lysosomal alpha-glucosidase (human) modulation; human spleen homogenate, 4-MU-alpha-glucoside fluorescence; Potency, µM (doses to about 79.9 µM), hits mostly inhibitors; hit rate 0.006% among 240,000; AID 2112
#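 Compounds were titrated against alpha-glucosidase in spleen homogenate at pH 5.0, with 1 mM 4-methylumbelliferyl substrate for 40 min at 37 C. Reactions were quenched with pH 10 NaOH/glycine and fluorescence measured.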
# GAA glycogen mod = alters human alpha-glucosidase cleavage of glycogen; P10253; Potency, µM (titrated, usually from 76.4 µM), usual class: inhibitors; recombinant GAA, glycogen substrate, Amplex Red glucose oxidase fluorescence; AID 2100; hit rate 0.38% among 300,000;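 note: the screen sought inhibitors and activators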
#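 qHTS, 1536-well; enzyme 4 nM final; cpd up to 77 uM; substrate bovine liver glycogen 30 ug; 50 mM citrate/phosphate pH 5.0, 0.01% Tween-20; 37 C, 40 min; Amplex Red detection 45 min RT; Hill fit → AC50.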
# GLA inh pH 4.5 = blocks human alpha-galactosidase A at pH 4.5; purified enzyme, 4-MU-alpha-Gal fluorescence, pH 4.5; P06280; AID 1467; activity change, negative = inhibition, % at 105 µM; 230,000 tested, under 10 active
# N370S GC mod = inhibits or activates N370S mutant glucocerebrosidase; P04062; N370S GC spleen homogenate, 4MU-glucoside fluorescence; Potency, µM (highest dose often 59.4 µM), hits mostly inhibitors; hit rate 0.092% among 330,000
# Hits are given with their value; n = inactive; u = inconclusive; x = not tested or not shown; ! = not active in a repeat; [ ] = another dose, or the depositor's remark. Calls come from the whole dose curve; as a rule, active = well fitted curve in the direction sought with a large enough effect; inconclusive = small, poorly fitted or top-dose-only effect, or another doubt; inactive = no such curve, though single readings can be large; an effect the other way counts as inactive or inconclusive.
SMILES,aGal spleen mod,GAA inh,aGlu spleen mod,GAA glycogen mod,GLA inh pH 4.5,N370S GC mod
CC(/C=C/C=C(C)/C=C/C(=O)O)=C\C=C\C=C(C)\C=C\C=C(C)\C=C\C(=O)O,n,x,n,x,x,n
CC(C)C(=O)SCCCCCCC(=O)Nc1nc(-c2ccccc2)cs1,n,x,n,x,x,n
COc1ccc(/C=N/c2oc(-c3ccccc3)cc2C#N)cc1OC,n,n,n,25µM,n,n
O=[N+]([O-])c1ccccc1NC(=S)N/N=C/c1ccc(O)c(O)c1,n,n,n,3.55µM,n,n
CC(=O)/C(=N/Nc1cccc(C)c1)N1CCOCC1,n,n,n,18µM,n,n
C/C(CCC(=O)OC[C@@H]1O[C@H](C#Cc2ccccc2)C=C[C@@H]1Oc1ccc(C)cc1)=N/O[C@@H](C)c1cn([C@H]2COC[C@H]2O)nn1,n[17.5 µM],x,n[17.4 µM],x,x,n[12.8 µM]
COc1ccccc1C1(O)CCN(CCCn2c3ccccc3c3ccccc32)CC1,n,x,n,x,x,n
CCCCN(CC)CCCNC(=O)Nc1sc2nc3n(c(=O)c2c1C)CCC(C)CC3 (stereo unspecified),x,x,x,10µM,x,x
COc1ccc(NC(=S)NNC(=O)Cn2nc([N+](=O)[O-])cc2C)cc1,n,n,n,14µM,n,n
Oc1ccc(/C=N\Nc2cc(N3CCOCC3)nc(N3CCOCC3)n2)c(O)c1,n,n,n,10µM,n,n
C=CCn1cc(/C=N/Nc2nc3ccccc3[nH]2)c2ccccc21,n,n,n,28µM,n,u
Nc1nc(-c2nn(Cc3ccccc3F)c3ncccc23)ncc1C1CC1,n,x,n,x,x,n
CCOC(=O)Cc1csc(NC(=O)Nc2ccc(OC(F)(F)F)cc2)n1,n,n[15.4 µM],n,n,n,n
O=c1oc2ccc(Cl)cc2nc1/C=C(\O)c1cccs1,n,x,n,6.3µM,n,n
COc1ccc(CNC(=O)Nc2cccs2)cc1OC,n,n,n,10µM,n,n
Cc1ccc(NC(=O)CSc2nnc(C)c(=O)[nH]2)cc1,x,x,x,n,x,x
O=C[C@@H]1CCCN1C(=O)[C@@H]1CCCN1C(=O)OCc1ccccc1,n,x,n,x,x,n
C[C@H](O)C(N)C(=O)O (stereo partly specified),n,x,n,x,x,n
CN(C(=O)N1CCN(S(=O)(=O)c2ccccc2)CC1)c1ccccc1,n,35µM,n,n,n,x
CCc1nnc(N/N=C/c2c(F)cccc2Cl)n1N,x,x,x,n,x,n
CN(C)c1ccc2c(-c3ccccc3)c3ccc(=[N+](C)C)cc-3oc2c1,n,x,n,x,x,n
O=C1C=CC(=O)c2c(O)c(Cl)c(Cl)c(O)c21,u,x,n,x,n,n
COc1ccc(-c2nnc3n2N=C(c2ccccc2OC)CS3)c(OC)c1,n,x,n,x,x,n
CC(Nc1nc(-c2ccccc2)nc2ccccc12)c1ccccc1 (stereo unspecified),n,n,n,n,n,5µM
CC(C)(C)C(=O)/C=C/Nc1ccccc1O,n,n,n,14µM,n,n
SMILES,aGal spleen mod,GAA inh,aGlu spleen mod,GAA glycogen mod,GLA inh pH 4.5,N370S GC mod
CC1(C)CC(=O)C(c2c[nH]c3ccccc23)C(=O)C1,n,n,n,10µM,n,n
CN1CC(O)C2=CC(=O)C(=O)C=C21 (stereo unspecified),n,x,n,x,x,n
CC(=O)c1cc2c(O)c(O)ccc2o1,n,n,n,31µM,n,n
Fc1ccc(N=Cc2ccc[nH]2)cc1,x,x,x,n,x,n
c1ccc(-c2ccc3c(c2)NCCN3)cc1,n,x,n,8.91µM,n,n
CC(=O)/C(=N/Nc1ccccc1C)N1CCOCC1,n,n,n,13µM,n,n
Cc1cc(O)c(NC(=O)c2ccco2)cc1C,n,n,n,11.2µM,n,n
CN(C)c1ccc(N/C=C/C(=O)c2ccccc2)cc1,n,n,n,14µM,n,n
Cc1ccc(S(=O)(=O)Nc2nc(C)c(C(=O)NN)s2)cc1,n,x,n,31.6µM,n,n
O=S(=O)(N/N=C\c1ccc(-c2ccccc2Cl)o1)c1ccccc1,n,n,n,25µM,n,n
COc1ccc(N(CC(=O)Nc2cccc(C)c2C)S(=O)(=O)c2c(C)[nH]c(=O)[nH]c2=O)cc1,n,x,n,n,n,n
CC1CCC2C(=O)N3C(CCC(C)C3c3ccc(-c4ccco4)cc3)C(=O)N2C1c1ccc(-c2ccco2)cc1 (stereo unspecified),n[17.5 µM],x,n[17.4 µM],x,x,n[12.8 µM]
Cc1cc(Nc2c(C)n(C)n(-c3ccccc3)c2=O)n2c(nc3ccccc32)c1C#N,n,n,n,14µM,n,n
COc1cc(Cl)ccc1NC(=S)N(CCCN1CCOCC1)Cc1cn(C)c2ccccc12,n,n,n,n,n,7.08µM
COc1ccc2nc(C)cc(SCC(=O)N/N=C/c3cccc4ccccc34)c2c1,n,u,n,n,n,n
CCCCc1cc(=O)oc2cc(OCC(=O)NCCN3CCOCC3)c(Cl)cc12,x,x,x,n,x,n
CCNc1ccc(S(=O)(=O)N(C)C)cc1NCC(=O)Nc1ccc(F)c(Cl)c1,n,n,n,n,n,7.94µM
C=C(C)c1cccc(C(C)(C)NC(=O)Nc2ccc(C(N)=O)cc2)c1,n,n,n,n,n,n
O=S(=O)(Nc1cccc2cccnc12)c1ccc(Br)s1,n,x,n,x,x,n
Oc1cc2c(cc1O)[C@@H](c1ccccc1)CNCC2,n,n[15.4 µM],n,1.78µM,n,n
C[C@@H]1CC2(OC(O)[C@]3(C)O[C@H]23)O[C@H]2C[C@@]3(C)[C@@H]4CC[C@H]5C(C)(C)C(O[C@@H]6OC[C@@H](O)[C@H](O)[C@H]6O)CC[C@@]56C[C@@]46CC[C@]3(C)[C@@H]12 (stereo partly specified),n,x,n,x,x,u
COc1ccc(-c2nc3c(c4c2C[C@H](c2ccccc2)OC4)CN(S(=O)(=O)c2ccc(NC(C)=O)cc2)CC3)c(C)c1,n[17.5 µM],x,n[17.4 µM],x,n,n[12.8 µM]
CCOC(=O)c1cc2oc(C(c3nnnn3C3CCCCC3)N3CCOCC3)cc2[nH]1 (stereo unspecified),n,n,n,n,n,12.6µM
O=C(O)CC[C@@H](C(=O)O)N1C(=O)c2ccccc2C1=O,7.94µM!,x,n,n,n,n
Cc1ccc(/C=C2/CNC/C(=C\c3ccc(C)cc3)C2=O)cc1,n,x,n,x,x,n
COc1ccc2c(c1)-c1c(sn(-c3ccc(OC)c(OC)c3)c1=S)C(C)(C)N2,n,n,n,22.2µM,n,n
COC(=O)CC[C@@H](C(=O)O)N1C(=O)c2ccccc2C1=O,n,n,n,n,n,n
O=C(CNC(=O)Cc1ccccc1)N=Nc1c(O)[nH]c2ccccc12,x,x,x,n,x,n
CC(=O)C1(C)CC2=C(CCCC2(C)C)CC1C (stereo unspecified),n,x,n,x,x,n
CCOC(=O)Cc1csc(NC(=O)NC2(C(F)(F)F)Oc3cc(Cl)c(Cl)cc3O2)n1,n,n,n,8.84µM,n,n
